These results are taken from PubChem BioAssay.

Results filed as inconclusive are left out. Activity calls are given as the source filed them. Unless noted, cut-off not given; nearly all actives show IC50 up to about 30 µM.

In general, AC50 refers to the concentration at which the activity in the assay is half-maximal. For orientation: IC50 means the concentration that gives 50% inhibition.

The nature of the first test: JHH-DIPG-1 glioma cell viability, MIPE5.0 library, CellTiter-Glo luminescence, qHTS (AID 1347067; cut-off not given, nearly all actives have AC50 up to about 26 µM;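 further: cells exposed to compound for 48 hours before readout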). As to conditions: JHH-DIPG-1 glioma viability, CellTiter-Glo ATP luminescence.
For `Cc1cc(C)c(S(=O)(=O)N(CCc2cccc(Br)c2)Cc2ccc(-c3cccc(S(C)(=O)=O)c3)cc2)c(C)c1`, the result was inactive.
`O=C(Cc1ccccc1)Nc1nnc(CCSCCc2nnc(NC(=O)Cc3ccccc3)s2)s1`: the half-maximal activity concentration (AC50) was 14.8 µM (active).
In the case of `C=CC(=O)N1CCC[C@H](n2c(=O)n(-c3ccc(Oc4ccccc4)cc3)c3c(N)ncnc32)C1`, the AC50 was 0.742 µM (active).
Take `CNCCCOc1cc(F)c(-c2c(Cl)nc3ncnn3c2N[C@@H](C)C(F)(F)F)c(F)c1`: the AC50 is 0.105 µM (active).
With `CCc1ccc2nc(Nc3cc(Cc4ccccc4)nc(NC4CCC(O)CC4)n3)sc2c1` (stereo not drawn), the concentration at half-maximal activity (AC50) was 20.9 µM (active).

A further test is described as follows: SU-DIPG-XXV glioma cell viability, MIPE5.0 library, qHTS (AID 1347068).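 On IC50: cells exposed to compound for 48 hours before viability readout.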
Details: not given
Regarding `CCO[C@@H]1OC(=O)C[C@@H]1NC(=O)[C@@H]1CCCN2C(=O)CC[C@H](NC(=O)c3nccc4ccccc34)C(=O)N12`, the result was inactive.
As to `O=C(Nc1ccc2c(c1)CCN(Cc1ncn[nH]1)C2)c1ccccc1-c1ccc(C(F)(F)F)cc1`, the call was inactive.
With `CN1CCN(C(=O)[C@H]2[C@@H](C(=O)O)[C@H]3CC[C@@H]2O3)CC1`, the call was inactive.
For `COC1CCC(N2C(=O)CNc3ncc(-c4ccc(C(C)(C)O)nc4)nc32)CC1` (stereo not drawn), the 50% inhibitory concentration (IC50) is 14.8 µM (active).
For `CC[C@@H](Oc1cccc(CN(CCCOc2ccc(OC)cc2)c2nc3ccccc3o2)c1)C(=O)O`, the call was inactive.
For `C=CC(=O)Nc1cccc(C)c1Nc1ncc2cc(-c3c(Cl)c(OC)cc(OC)c3Cl)ccc2n1`, the IC50 is 9.34 µM (active).
As to `O=C(O)c1cnn(-c2nc3cc(OC(F)(F)F)c(Cl)cc3[nH]2)c1`, the molecule was classed as inactive.
`Cc1cc(OCc2nnc(SC3CCCC3)n2-c2cccnc2)ccc1-c1ccc(S(C)(=O)=O)cc1`: the call was inactive.
